HUVEC tox TNFa: HUVEC cytotoxicity counter-screen, TNF alpha stimulated; HUVEC TNFalpha-stimulated, Hoechst cell count, imaging; cell count reduction, % at 2 µM; actives 0.17% (n = 93,000); AID 848;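 active = cell count reduction exceeding the screen mean by over 5 SD, scaled to untreated wells per plate, cut at about 78% in these data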;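 note: cells counted after 24 h of TNF alpha exposure following the 1 h pretreatment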
E-sel TNF inh: blocks E-selectin expression induced by TNF alpha; HUVEC TNFa-induced E-selectin immunofluorescence, high content; inhibition, % at 2 µM; actives 0.71% (n = 120,000);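 active = inhibition above the batch mean plus 3 SD, and confirmed as a hit on visual image review, cut at about 43% in these data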
VCAM1 TNFa inh: reduces TNF alpha induced VCAM1 expression in HUVEC. actives 0.48% (n = 95,000). inhibition, % at 2 µM. AID 802. HUVEC TNFa-induced VCAM-1 immunofluorescence, high-content imaging;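 active = inhibition above the batch mean plus 3 SD, with images confirmed as a hit by eye, cut at about 37% in these data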
Phagocyt inh: inhibitors of macrophage phagocytosis | J774A.1 macrophage IgG-bead phagocytosis, imaging | inhibition, % at 5 µM | actives 0.07% (n = 110,000) | AID 1029;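 active = inhibition above the mean of the plate negative controls plus 5 SD, cut at about 13% in these data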;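 note: phagocytic index as fraction of beads internalized from green versus red external bead signal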
cytoskel mod: alters cytoskeleton assembly in HUVEC cells | AID 836 | HUVEC TNFa F-actin phalloidin imaging, high content | inhibition, % at 2 µM | actives 0.18% (n = 91,000);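 active = inhibition above the batch mean plus 3 SD and confirmed as a hit by visual image inspection, cut at about 30% in these data, passing the limit was not always enough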
SDO1 yeast rescue: restores growth of sdo1-depleted yeast; z-score at 10 µM; actives 0.21% (n = 140,000); S. cerevisiae sdo1-depleted JHY4D growth rescue, OD600 30 h; stronger effect = higher value; pdr5 snq2 efflux-pump mutant strain;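 active = z-score above 3 at both the 24 hr and the 30 hr optical density reads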
Hits are given with their value; 0 = inactive; - = no result given. Compounds with a hit are over-represented: about 1.2% of the library has one in this group of screens.

SMILES | HUVEC tox TNFa | E-sel TNF inh | VCAM1 TNFa inh | Phagocyt inh | cytoskel mod | SDO1 yeast rescue
CNc1c([N+](=O)[O-])cnn1-c1ccc(Cl)cc1 | 0 | 0 | 0 | 0 | 50 | 0
COc1cccc(C(C(=O)NC(C)(C)C)N(C(=O)CCC(=O)Nc2cc(C)on2)C2CC2)c1OC (centres undefined) | 0 | 67 | 0 | 0 | 0 | 0
CCc1c(C)nc(SC(C(=O)O)c2ccccc2)c(C#N)c1C (centres undefined) | - | 0 | - | 0 | - | 0
COc1ccc(/C(O)=C2/C(=O)C(=O)N(c3ncccn3)C2c2ccc(C(C)(C)C)cc2)cc1 (centres undefined) | - | 0 | - | - | - | -
O=S(=O)(c1ccc2c(c1)OCCCO2)N1CCNCC1 | 84 | - | 84 | 0 | 0 | 0
CCOC(=O)COc1ccc2ccccc2c1/C=C/[N+](=O)[O-] | - | - | - | 0 | - | 0
O=C(O)c1ccccc1C(=O)Nc1ccc(S(=O)(=O)NC2CCCCC2)cc1 | - | 0 | - | 0 | - | 0
CC(=O)c1ccc(NC(=S)N2CCC(O)CC2)cc1 | - | 0 | - | 0 | - | 0
Cc1ccc(NC(=O)Cn2nnc(-c3ccccc3NC(=O)c3cccs3)n2)cc1 | 0 | 0 | 60 | - | 0 | 0
Cc1nc2c(sc3nc4c(cc32)COC(C)(C)C4)c(=O)o1 | 0 | 81 | 0 | 0 | 0 | 0
CCCCN(C(=O)c1cc(OC)c(OC)c(OC)c1)C1=CC2CCC(C1)N2C (centres undefined) | 0 | 98 | 0 | 0 | 0 | 0
Cc1cc(C)c(S(=O)(=O)Nc2ccc3c4c(cccc24)CC3)c(C)c1 | 0 | 0 | 89 | - | 0 | 0
Cn1cc([N+](=O)[O-])c(C(=O)Nc2nc(-c3ccc(Cl)cc3)cs2)n1 | 0 | 98 | 0 | 0 | 0 | 0
O=C(Nc1nnc(-c2cccs2)s1)c1cccc(F)c1 | - | 0 | - | - | - | -
COc1ccc(/C=C2/N=C3CCCCCN3C2=O)cc1 | - | 0 | - | - | - | -
Cc1[nH]nc2c1C(=O)CC(C)(C)C2 | 0 | 0 | 0 | 0 | 0 | 0
CCOc1ccc(NC(=O)/C=C/c2ccc(OC)cc2)c([N+](=O)[O-])c1 | - | 61 | - | 0 | - | 0
COc1cccc(NC(=O)C2CCCN(S(=O)(=O)c3cccc4nonc34)C2)c1 (centres undefined) | - | 0 | - | - | - | -
COc1ccccc1C(=O)NCCN1CCN(C(=O)c2ccccc2OC)CC1 | 0 | 100 | 0 | 0 | 0 | 0
CCNC(=O)Nn1c(-c2ccccc2)nc2ccccc2c1=O | 0 | 0 | 0 | 0 | 0 | 0
Cc1ccc(OCCOc2ccc(Cl)cc2Cl)c([N+](=O)[O-])n1 | - | - | - | 0 | - | 0
Fc1ccc(CNc2nc(-c3ccccc3)nc3ccccc23)cc1 | - | 100 | - | - | - | -
CCOc1cc2[nH]c(=O)n(CCCN3CCCC3=O)c(=O)c2cc1OCC | 0 | 46 | 0 | 0 | 0 | 0
C=CCn1c(SCC(=O)Nc2ccc(C(=O)OCC)cc2)nnc1-c1sc(N)nc1C | 0 | 0 | 92.3 | 0 | 0 | 0
CCc1cc[n+](CC(=O)Nc2ccc(Cl)cc2Cl)cc1 | - | 77 | - | - | - | -
SMILES | HUVEC tox TNFa | E-sel TNF inh | VCAM1 TNFa inh | Phagocyt inh | cytoskel mod | SDO1 yeast rescue
CCOC(=O)c1cccc(NC(=O)CSc2nnc(C3CCCCC3)n2C)c1 | 0 | 0 | 0 | 0 | 0 | 0
N#C/C(=C\c1cc(Cl)cc(Cl)c1O)C(=O)NC1CCCCC1 | 0 | 100 | 0 | 0 | 0 | 0
Cc1ccc(-n2c(-c3ccccc3)c[n+]3c2CCc2ccccc2-3)c(C)c1 | - | 0 | - | - | - | -
C=CCn1c(SCc2c(C)noc2C)nc2ccccc2c1=O | 0 | 0 | 60 | 0 | 0 | 0
Cc1cc([N+](=O)[O-])nn1CCCC(=O)Nc1sc2c(c1C(N)=O)CCC(C)C2 (centres undefined) | - | 84 | - | 0 | - | 0
CCOc1ccccc1N1CCN(C(=O)c2cccc(-c3ccc(O)cc3)c2)CC1 | 0 | 0 | 44 | 0 | 0 | 0
Cc1ccc(C(=O)OCn2ncc(Cl)c(Cl)c2=O)cc1 | 0 | 100 | 36 | - | 0 | 0
COc1ccc(N2C(=O)CC(Nc3ccc(C)cc3)C2=O)cc1 (centres undefined) | 0 | 0 | 0 | 0 | 0 | 0
COc1ccccc1-n1c(=O)[nH]c2c(C(N)=O)nc(C3CCCCC3)nc21 | 0 | 68 | 0 | 0 | 0 | 0
Cc1nc(N2CCN(c3ccccc3)CC2)c2c3c(sc2n1)CCC3 | - | - | - | 0 | - | -
COC(=O)c1ccccc1NC(=O)Cn1c(-c2nonc2N)nc2ccccc21 | 0 | 0 | 78.7 | 0 | 0 | 0
Cc1ccc(S(=O)(=O)N(C)CCCC(=O)Nc2cc(C)ccc2C)cc1 | - | 97 | - | - | - | 0
C[n+]1ccc(/C=C/c2ccc(Br)cc2)cc1 | 0 | 0 | 44 | - | - | 0
